In the library only some 3.7% were active in any assay of this set; here they are far more common.
TGFb SMAD3 inh: blocks TGF-b signaling. HepG2 CAGA-GFP TGF-b/SMAD3 reporter, GFP fluorescence, 18 h; TGF-beta stimulated, 500 pg/mL final. Potency, µM (series often up to 46.1 µM), inactives show top-dose activity, negative = inhibition, hits mostly inhibitors. 1.2% of 410,000 active; further: on the % scale 0 is the no-effect control and ±100 the full control effect; nearly all actives have a fitted effect of over 65% in size
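Read-out: total well GFP (ex488/em500-530) summed from mean per-cell fluorescence. Cells: HEPG2 CAGA-GFP, 1% FBS DMEM, 18 h at 37 degrees C with 500 pg/mL final TGF-beta. Unstimulated wells served as the full-inhibition control; stimulated DMSO wells = 0%.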
GLP-1R agonist: agonists of human GLP-1 receptor; 0.007% of 380,000 active; HEK293 GLP-1R CRE-luciferase, luminescence, 4-6 h; cells express a hypersensitive GLP-1R form; Potency, µM (titrated, usually from 45.6 µM), without a hit: at the top dose activation, usual class: activators; P43220; further: % of control where 0% means no effect
Target sequence (P43220 whole entry, looked up): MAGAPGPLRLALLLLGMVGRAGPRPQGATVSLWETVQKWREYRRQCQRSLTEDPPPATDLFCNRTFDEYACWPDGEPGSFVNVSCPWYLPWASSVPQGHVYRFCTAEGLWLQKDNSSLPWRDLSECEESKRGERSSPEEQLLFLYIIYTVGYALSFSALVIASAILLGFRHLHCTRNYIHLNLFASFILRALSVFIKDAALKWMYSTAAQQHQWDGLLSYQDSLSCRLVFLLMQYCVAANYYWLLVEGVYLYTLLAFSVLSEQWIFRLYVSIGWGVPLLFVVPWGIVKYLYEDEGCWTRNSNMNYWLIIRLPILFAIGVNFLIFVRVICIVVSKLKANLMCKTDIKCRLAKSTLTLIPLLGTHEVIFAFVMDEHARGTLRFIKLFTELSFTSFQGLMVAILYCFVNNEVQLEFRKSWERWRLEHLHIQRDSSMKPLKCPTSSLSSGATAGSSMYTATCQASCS
S2 tox: reduces viability in counter-screen for ATXN expression inhibitors. S2 cells (HEK-293 line with an ATXN2-luciferase reporter) viability, CellTiter-Fluor protease fluorescence, 24 h. Potency, µM (doses to about 56.7 µM), most hits filed as cytotoxic. 0.49% of 400,000 active; further: nearly all actives have a fitted effect of over 40% in size
ATXN2 expr inh: inhibitors of ATXN2 expression; HEK-293 ATXN2-luciferase reporter, luminescence, 24 h; Potency, µM (titrated, usually from 57 µM), without a hit: at the highest dose activity change, negative = inhibition, usual class: inhibitors; 0.72% of 360,000 active; further: on the % scale 0 is the no-effect control and ±100 the full control effect; nearly all actives have a fitted effect of over 55% in size
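ATXN2-luciferase reporter cells (luciferase flanked by upstream and downstream ATXN2 gene portions) were treated 24 h at 37 °C with compounds at up to 57 uM. SteadyGlo luminescence gave expression; GF-AFC fluorescence gave viability.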
GLP-1R inv ag: acts as inverse agonist at human GLP-1 receptor. HEK293 GLP-1R CRE-luciferase, luminescence, 24 h; GLP-1R form is constitutively active. Potency, µM (series often up to 38.3 µM), for inactives: top-dose activity change, negative = inhibition, most hits filed as inhibitors. 1.6% of 410,000 active. AID 624417; further: on the % scale 0 is the no-effect control and ±100 the full control effect; nearly all actives have a fitted effect of over 55% in size
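Cells are plated, allowed 12 hours at 37 deg C, then treated with compounds for 24 hr before luciferase detection reagent is added and luminescence is read after 12 min at room temperature. The HEK293 line carries constitutively active GLP-1R with a cAMP-responsive reporter.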
HepG2 viability: kills HepG2 cells in TGF-b inhibitor counter-screen; 0.76% of 410,000 active; HepG2 CAGA-GFP viability, ATP luminescence, 18 h; AID 588856; Potency, µM (top dose mostly 46.1 µM), inactives show top-dose activity change, negative = cytotoxicity, hits mostly cytotoxic
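HepG2 CAGA-GFP cells (1000/well, DMEM with 1% FBS) received compound, then TGF-beta at 500 pg/mL final, and were incubated 18 hours at 37 degrees C. Viability was read by CellTiter-Glo luminescence. Media-only wells were set as complete cell-killing and DMSO as no toxicity.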
* = called active by the depositor; i = inactive; ? = inconclusive; . = no result given; [ ] = dose if it differs, or a comment. The call rests on the fitted dose curve; in most records, active means well fitted curve in the direction sought with a large enough effect; inconclusive means small, poorly fitted or top-dose-only effect, or another doubt; inactive means no such curve, though single readings can be large; an effect the other way counts as inactive or inconclusive. Potency means the concentration at half of the fitted maximal effect.

SMILES | TGFb SMAD3 inh | GLP-1R agonist | S2 tox | ATXN2 expr inh | GLP-1R inv ag | HepG2 viability
O=C(NCc1ccccc1)NC1COc2ccccc2C1 (stereo not given) | 33% | . | . | . | -13% | 5%
CC(OC(=O)/C=C/c1ccc2ccccc2n1)C(=O)N(C)c1ccccc1 (stereo not given) | -8% | -4% | i | 36% | 5% | 3%
O=Cc1cc(N=Nc2ccccc2Cl)ccc1O | ? | -4% | 34µM* | -32% | ? | -17%
COc1ccc(Cc2cc(NCc3ccccc3)c3ncn(C(C)C)c3c2)cc1 | ? | 8% | ? | -8% | ? | 11µM*
COc1ccc(C2CC(c3cccc(F)c3)=NN2c2ccc(S(N)(=O)=O)cc2)cc1 (stereo not given) | 11µM* | 5% | . | ? | -9% | -98%
COc1cccc(OC)c1C(=O)NCCc1ccccc1 | -1% | -2% | i | -10% | -4% | -9%
COc1ccc(CCNC(=O)C(=O)NCC(c2ccco2)S(=O)(=O)c2ccc(F)cc2)cc1 (stereo not given) | 27% | . | . | . | -13% | 0%
Cc1ccc(Nc2nc(N)nc(CCl)n2)c(C)c1 | -8% | 15% | . | ? | 4.5µM* | -43%
CC(=O)CCS(=O)(=O)c1ccc(Oc2ccc(S(=O)(=O)CCC(C)=O)cc2)cc1 | ? | -24% | i | 26% | ? | 5.6µM*
O=C(N/N=C/c1ccco1)C1CC1(c1ccccc1)c1ccccc1 (stereo not given) | 1% | -19% | i | -3% | 10µM* | 1%
O=c1c(Cl)c(Cl)cnn1Cc1nnc(-c2ccc(Cl)cc2)o1 | 13µM* | -9% | ? | ? | -93% | 11µM*
O=Cc1cc2c3c(c1)CCCN3CCC2 | -22% | . | . | . | . | -31%
Cc1cc(Cl)cc(Cl)c1OCCOCCN(C)C | -11% | -14% | i | -19% | 11µM* | -44%
C=CCSc1nc2ccccc2n1C(=O)/C=C/c1ccc(OC)c(OC)c1 | -6% | -10% | 10µM* | 14µM* | 59% | -9%
CC(C)(C)C1CCC(=NNc2ccc(S(N)(=O)=O)cc2[N+](=O)[O-])CC1 (stereo not given) | ? | -6% | i | 1% | ? | 11µM*
CCc1ccc(C(O)(CNCc2ccccc2)c2ccccc2)cc1 (stereo not given) | ? | -5% | i | . | 11µM* | -48%
CN(C)CCCNc1nc2cc(-c3cccc(Cl)c3)sc2c(=O)n1C | ? | 11% | ? | ? | ? | 11µM*
CCc1ccc(OCC(=O)N(Cc2cccs2)c2ccc(Cl)cc2)cc1 | 16µM* | . | ? | -31% | ? | -33%
COc1ccc(CNCCC(c2ccc(OC(C)C)cc2)C(C)C)cc1OC (stereo not given) | ? | -24% | . | 32µM* | 0% | 16µM*
Clc1ccc(CN(Cc2ccccc2)C(c2cccs2)c2nnnn2C2CCCC2)cc1 (stereo not given) | -17% | -3% | i | -16% | ? | -9%
N#Cc1ccccc1NC(=O)CN(Cc1ccccc1)Cc1ccccc1 | 4% | 10% | i | 0% | 7.1µM* | 1%
S=c1[nH]nc(C23CC4CC(CC(C4)C2)C3)n1Cc1ccco1 | -4% | -8% | i | -2% | 7.9µM* | -6%
CC(C)(C)n1ncc2c(=O)n(Cc3ccc([S+](=O)([O-])N4CCOCC4)cc3)cnc21 | 0% | . | . | . | . | -15%
COc1ccccc1N1CCN(C(=O)c2cc(-c3ccccc3)nc3c2cnn3C(C)C)CC1 | -14% | 0% | i | . | 11µM* | 6%
CCN1CNC(=S)N(CCc2ccccc2)C1 | 7% | 4% | i | -12% | -13% | -1%
SMILES | TGFb SMAD3 inh | GLP-1R agonist | S2 tox | ATXN2 expr inh | GLP-1R inv ag | HepG2 viability
CCOc1ccc(NC(=O)c2nc(S(=O)(=O)Cc3ccccc3)ncc2Cl)cc1 | 11µM* | . | . | . | . | 11µM*
CCCC(c1nnnn1Cc1ccc(OC)cc1)N1CCC(C(N)=O)CC1 (stereo not given) | -16% | 0% | i | -11% | 7% | -10%
C/C(=N\Nc1ncnc2sc(C)c(C)c12)c1ccccn1 | -8% | 4% | ? | 0.28µM* | ? | -88%
CCC(COC)NC(=O)c1cnn(-c2ncc3c(n2)-c2ccccc2CCC3)c1C (stereo not given) | . | . | i | . | . | .
N#CC[n+]1cccc(Br)c1 | -1% | . | . | . | . | 2%
COc1cccc(CN2CCCC(c3nc(C)ncc3-c3ccc(F)cc3)C2)c1OC (stereo not given) | . | . | i | . | . | .
Cc1sc(NC(=O)c2ccccc2)c(C(c2ccc(Cl)cc2)N2CCN(CCO)CC2)c1C (stereo not given) | ? | -2% | . | ? | ? | -108%
O=C(c1ccc2c(c1)CCN2S(=O)(=O)c1ccc(Cl)cc1)N1CCN(c2ccccc2F)CC1 | 0% | . | ? | -12% | ? | -12%
CC1(C)S[C@@H]2[C@H](NC(=O)C(C(=O)Oc3ccc4c(c3)CCC4)c3ccccc3)C(=O)N2[C@H]1C(=O)O (stereo not given in full) | . | -6% | i | . | . | .
CC(=O)Oc1ccc(OC(C)=O)c(SCCCCCN2CCOCC2)c1 | 16µM* | -21% | ? | ? | ? | -81%
O=C1c2cccc3c([N+](=O)[O-])ccc(c23)C(=O)N1c1ccc(Cl)cn1 | 28% | -21% | . | ? | -17% | -1%
COc1ccccc1CCNc1ncnc2sc(C(=O)N3CCCN(C=O)CC3)c(C)c12 | . | . | i | . | . | .
C[C@@H](C(=O)Nc1ccc2ccccc2c1)[C@H]1C[C@]1(C)[C@H](NC(=O)OCc1ccccc1)c1ccccc1 | ? | -5% | ? | 4% | ? | -24%
C[C@@H]1CN([C@@H](C)CO)C(=O)Cc2cc(NC(=O)Nc3ccc(F)cc3)ccc2O[C@@H]1CN(C)Cc1ccc(Cl)c(Cl)c1 | ? | -1% | ? | ? | ? | 16µM*
Cc1cc(C)n(CC(O)Cn2c3ccccc3c3ccccc32)n1 (stereo not given) | -17% | 4% | i | -14% | 10µM* | -23%
Cc1cc(F)ccc1S(=O)(=O)Nc1ccccc1C(=O)Nc1ncn[nH]1 | 19% | -4% | i | 2% | ? | 18%
CCc1ccccc1NC(=O)CSc1ncccc1C(=O)O | 0% | . | i | 3% | 0% | -4%
COc1ccc(CCC(=O)NC2CC(=O)N(c3ccc(C)c(C)c3)C2)cc1 (stereo not given) | 7% | . | . | . | 6% | 5%
Cc1c(CNC2CCC(C)CC2)c(C(=O)O)c(C)n1Cc1ccc(Cl)cc1 (stereo not given) | -10% | . | ? | -11% | -8% | -3%

Bioassay records: PubChem BioAssay, National Center for Advancing Translational Sciences (NCATS)
